Experimental data from PubChem BioAssay AID1159580 (chemical genetic matrix, 2015).
The whole screen tested about 5,500 compounds, of which about 2,000 (36%) were called active. Another 18% or so got no clear call; they are omitted. Cut-off read from the data, not from the text of the source: active = normalized growth mostly below about 0.91 (no sharp cut-off); inconclusive = no clear call, values can overlap the other calls; inactive = mostly above about 0.92. Some of the results follow.

Assay: chemical genetic growth profiling, strain panel (AID 1159580);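 note: tested at 20 µM; growth read once vehicle control cultures reached saturation at 30 °C; 1 = growth at the plate median or of vehicle wells; lower values mean less growth of the strain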
Details: growth OD

Measured: normalized growth

COC(=O)c1ccccc1-n1cccc1C(=O)OC
inactive: S. cerevisiae deletion strains, locus YAL013W, strain DEP1, active compounds read low 0.981 | S. cerevisiae deletion strains, locus YBR229C, strain ROT2, active compounds read low 0.975 | S. cerevisiae deletion strains, locus YDL101C, strain DUN1, active compounds read low 0.971 | S. cerevisiae deletion strains, locus YDL134C, strain PPH21, active compounds read low 0.997 | S. cerevisiae deletion strains, locus YDR150W, strain NUM1, active compounds read low 1.01 | S. cerevisiae deletion strains, locus YEL061C, strain CIN8, active compounds read low 0.994 | S. cerevisiae deletion strains, locus YGR078C, strain PAC10, active compounds read low 0.982 | S. cerevisiae deletion strains, locus YGR229C, strain SMI1, active compounds read low 1.02 | S. cerevisiae deletion strains, locus YHR030C, strain SLT2, active compounds read low 1.04 | S. cerevisiae deletion strains, locus YHR087W, strain rtc3, active compounds read low 0.96 | S. cerevisiae deletion strains, locus YJL187C, strain SWE1, active compounds read low 0.996 | S. cerevisiae deletion strains, locus YJR043C, strain POL32, active compounds read low 0.993 | S. cerevisiae deletion strains, locus YJR075W, strain HOC1, active compounds read low 1.05 | S. cerevisiae deletion strains, locus YLR039C, strain RIC1, active compounds read low 0.97 | S. cerevisiae deletion strains, locus YLR058C, strain SHM2 (second series), active compounds read low 0.989 | S. cerevisiae deletion strains, locus YLR085C, strain ARP6, active compounds read low 1.03 | S. cerevisiae deletion strains, locus YLR262C, strain YPT6, active compounds read low 0.973 | S. cerevisiae deletion strains, locus YML094W, strain GIM5, active compounds read low 0.957 | S. cerevisiae deletion strains, locus YMR219W, strain ESC1, active compounds read low 0.99 | S. cerevisiae deletion strains, locus YMR263W, strain SAP30, active compounds read low 1.02 | S. cerevisiae deletion strains, locus YNL153C, strain GIM3, active compounds read low 1 | S. cerevisiae deletion strains, locus YNL298W, strain CLA4 (second series), active compounds read low 0.988 | S. cerevisiae deletion strains, locus YNL322C, strain KRE1, active compounds read low 0.992 | S. cerevisiae deletion strains, locus YNR030W, strain Alg12, active compounds read low 0.973 | S. cerevisiae deletion strains, locus YOL006C, strain TOP1, active compounds read low 0.969 | S. cerevisiae deletion strains, locus YPL055C, strain LGE1, active compounds read low 0.972 | S. cerevisiae deletion strains, locus YPL241C, strain CIN2, active compounds read low 0.969 | S. cerevisiae deletion strains, locus YPR135W, strain CTF4, active compounds read low 0.943 | S. cerevisiae strains, strain wild type, active compounds read low 0.993
